Data from PubChem BioAssay AID1569 (National Center for Advancing Translational Sciences (NCATS), 2009).
Records with an inconclusive call do not appear. Calls of active or inactive are those of the source. The call rests on the fitted dose curve; in most records, active means well fitted inhibition curve with a large enough effect; inconclusive means small, poorly fitted or top-dose-only effect, or effect the other way, or another doubt; inactive means no such curve, though single readings can be large or run the other way.

Assay: Confirmation Concentration-Response Assay for lipid storage modulators; further: nearly all actives have a fitted effect of over 80% in size
Settings: Drosophila S3 cells, lipid droplet BODIPY/CellTracker ratio, 18-24 h; series mostly up to 46.1 µM
Summary of the method: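 Cells at 5,000/well received compound as a titration plus oleic acid (added as 400 uM solution) and were incubated 18–24 h at 24 °C. BODIPY 493/503 lipid signal and CellTracker Red cell count were read by 488-nm laser-scanning cytometry. Activity was normalised to 20 uM Triacsin C.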
Potency means the concentration at half of the fitted maximal effect.

Compound | Potency
Cc1cc(N2CCCC2=O)cc(C)c1S(=O)(=O)NCCOc1ccc(C(C)(C)C)cc1 | 3.97 µM (active)
CCOC(=O)c1cc2c(ccn2-c2ccc(F)cc2)n1CC(=O)N(CC)CC | 2.17 µM (active)
Nc1cccc(-c2nc3cc(S(=O)(=O)c4ccc5oc(-c6cccc(N)c6)nc5c4)ccc3o2)c1 | 6.28 µM (active)
COc1ccccc1NC(=O)NC1(C(=O)N2CCC(C)CC2)CCCCC1 | inactive
COc1cccc(C(=O)O[C@@H]2[C@H](Cc3ccccc3)NS(=O)(=O)[C@H]3C[C@@H]4C=C[C@]23O4)c1 | 11.2 µM (active)
COc1ccc(OC)c(NC(=O)CSc2ncnc3c2cnn3-c2ccccc2Cl)c1 | 1.77 µM (active)
COCCN(C(=O)c1ccccc1F)c1nnc(-c2ccc(OC)cc2)s1 | 25 µM (active)
CCN(CC(=O)Nc1c(F)cccc1F)C(=O)CCCc1c[nH]c2ccccc12 | 0.628 µM (active)
COc1ccc(CCNC(=O)CCc2ccc(S(=O)(=O)NC(C)C)cc2)cc1OC | inactive
COc1ccc(-c2cnc(SCC(=O)Nc3nc(C(C)(C)C)cs3)n2Cc2ccco2)cc1 | 0.705 µM (active)
COc1ccc(CCNC(=O)COc2cc(O)c3c(c2)OC(C)(C)CC3=O)cc1OC | inactive
CCOc1ccc(CCNC(=O)CN2CCN(Cc3ccccc3C)C2=O)cc1OCC | inactive
Cc1sc2ncnc(NCC3COc4ccccc4O3)c2c1C (stereo unspecified) | 1.99 µM (active)
COc1cc2c(cc1NC(=S)NC(=O)c1c(OC)cccc1OC)oc1ccccc12 | 2.17 µM (active)
CC1CCCCN1c1ccc(N)cc1C(N)=O (stereo unspecified) | inactive
COc1ccc(OC)c(CCNC(=O)Cn2sc3nc(C)cc(C)c3c2=O)c1 | 4.99 µM (active)
CC1=C(C(=O)NC2CCCc3c2cnn3-c2cccc(C)c2C)OCCO1 (stereo unspecified) | 0.0137 µM (active)
CCOc1ccc(CCNC(=O)COC(=O)c2ccc(OC(C)C)cc2)cc1OCC | 0.158 µM (active)

Compound | Potency
CCOc1ccc(OCC)c(NC(=O)C2CCN(S(=O)(=O)c3c(C)noc3C)CC2)c1 | 0.996 µM (active)
Cc1ccc(S(=O)(=O)N(C)C)cc1NC(=O)COC(=O)c1sc2cc(Cl)ccc2c1Cl | 14.1 µM (active)
COc1cc(/C=N/NC(=O)c2ccc(CN3C(=O)c4cccc5cccc3c45)cc2)cc(OC)c1O | 4.99 µM (active)
O=C(NCC1(N2CCOCC2)CCCCC1)c1ccc(S(=O)(=O)Nc2ccccc2F)cc1 | 3.97 µM (active)
COc1ccc(/C=C/C(=O)NCCc2ccc(OC)c(OC)c2)cc1 | 5.6 µM (active)
COc1ccc(CCNC(=O)CSc2nnc(-c3ccccc3)c3ccccc23)cc1OC | 4.45 µM (active)
COc1ccc(CCNC(=O)Cn2nnc(-c3ccc(N(C)C)cc3)n2)cc1OC | 0.705 µM (active)
O=C(NC1CCCc2c1cnn2-c1cc(F)cc(F)c1)c1cc[n+]([O-])cc1 (stereo unspecified) | inactive
CN(CC1CCCO1)S(=O)(=O)c1ccc(C(=O)Nc2ccc(F)cc2)cc1 (stereo unspecified) | inactive
O=C(Nc1cccc(S(=O)(=O)N2CCCCC2)c1)c1ccccc1NS(=O)(=O)c1ccc(F)cc1 | 28.1 µM (active)
CCN1CCCC1CNC(=O)C(=O)NCCc1ccc(OC)c(OC)c1 (stereo unspecified) | inactive
Cn1nc(CC(=O)Nc2ccc(N3CCN(C(=O)OC(C)(C)C)CC3)cc2)c2ccccc2c1=O | 1.77 µM (active)
CCOC(=O)c1cc(CC)sc1NC(=O)C1CC(=O)NN1Cc1ccccc1 (stereo unspecified) | 0.315 µM (active)
Cc1cc(C)c(Cc2c(C)nc3c(C(=O)NCc4ccco4)cnn3c2C)c(C)c1 | 7.05 µM (active)
CNC(=O)c1sc2nc(-c3ccc(OC)cc3)cn2c1C | 15.8 µM (active)
COc1ccc(CCNC(=O)CCCn2nc(C)n3ccnc3c2=O)cc1OC | inactive
COc1ccc(CCNC(=O)c2ccc(N(C)S(=O)(=O)c3ccc(C)cc3)cc2)cc1OC | 14.1 µM (active)
CCc1cccc2cc3c(N)c(C(=O)Nc4ccc(S(=O)(=O)N5CCCC5)cc4)sc3nc12 | 9.96 µM (active)
